Results filed as inconclusive are left out. Active and inactive are the calls of the source. The calls were made as follows: active = hit-call score of the fitted dose curve at least 0.9, where 1 is the maximum; inconclusive = response in the unintended direction; inactive = score below 0.9.
assay: TOX21_p53_BLA_p5_viability: Viability Assessment in the Tox21 HCT-116 p53 Agonism Beta-lactamase Assay, Phase 5 (AID 2283600)
Excerpt: TOX21_p53_BLA_p5 is a cell-based, single-readout assay that uses HCT116, a human intestinal cell line, […] in a 1536-well plate.TOX21_p53_BLA_p5_viability is an assay readout measuring cellular ATP content and detected with CellTiter-Glo Luciferase-coupled ATP quantitation.TOX21_p53_BLA_p5_viability used a type of viability reporter where loss-of-signal activity can be used to understand changes in the cell viability. Furthermore, this assay endpoint can be referred to as a secondary readout, because this assay has produced multiple assay endpoints where this one serves a viability function. To generalize the intended target to other relatable targets, this assay endpoint is annotated to the cell cycle intended target family, where the subfamily is cytotoxicity.
Thawing Method: Place 14 mL of pre-warmed thaw medium into a 15 mL of conical tub. Remove the vial of cells to be thawed from liquid nitrogen and thaw rapidly by placing at 37C in a water bath with gentle agitation for 1-2 minutes. Decontaminate the vial by wiping with 70% ethanol before opening in a biological safety cabinet. Transfer the vial contents drop-wise into 14 mL of thaw medium in a sterile 15-mL conical tub. Centrifuge cells at 900 rpm for 4 minutes and resuspend in thaw medium. Transfer contents to the T75 tissue culture flask containing Thaw Medium and place flask in a humidified 37C/5% CO2 incubator. Switch to growth medium at first passage.Propagation Method: Aspirate medium, rinse once in DPBS, add 0.25% Trypsin/EDTA and swirl to coat the cell evenly. Add an equal volume of Growth Medium to inactivate Trypsin after 2-3 minutes incubation at 37C. Centrifuge cells at 900 rpm for 4 minutes and resuspend in growth medium. Cell should be passage or fed at least twice a week.Assay Protocol: Harvest cells from culture in growth medium and resuspend in assay medium. 2.2 Dispense 4000 cells/5 uL/well into 1536-well black/clear bottom plates using a Multidrop dispenser. After the cells were incubated at 37C for 5 hours, 23 nL of compounds dissolved in DMSO were transferred to the assay plate by a PinTool resulting in a 217-fold dilution. Incubate the plates for 16 hours at 37C, 5% CO2. Add 1 uL of 6X LiveBLAzer FRET B/G (CCF4-AM) Substrate Mixture to each well using a BioRAPTR dispenser and incubate the plates at room temperature for 2 hours. Measure fluorescence intensity at 460 and 530 nm emission and 405 nm excitation by an Envision detector. Data is expressed as the ratio of 460nm/530nm emissions. Add 4 uL of Cell-titer Glo to each well using BioRAPTR and incubate the plates at room temperature for […]. For cell viability readout that measures cytotoxicity, 4 ul/well of CellTiter-Glo reagent was added into the assay plates using a Flying Reagent Dispenser. After 30 min incubation at room temperature, the luminescence intensity in the plates was measured using a ViewLux plate reader.

SMILES | outcome
O=C1NC(=O)[C@@H]2CC=CC[C@H]12 | inactive
CC(C)(C)NCC(O)CSc1nc(-c2ccc(C(N)=O)s2)cs1 (stereo not given) | inactive
CCC[C@@H]1C[C@@H](C(=O)N[C@@H]([C@H]2O[C@H](SC)[C@H](OP(=O)(O)O)[C@@H](O)[C@H]2O)[C@H](C)Cl)N(C)C1 | inactive
CC1c2ccccc2CN1NC(=O)c1ccc(Cl)c(S(N)(=O)=O)c1 (stereo not given) | inactive
CCN(CC)CCNC(=O)c1c(C)[nH]c(/C=C2\C(=O)Nc3ccc(F)cc32)c1C | inactive
CN1C(C)(C)CCCC1(C)C | inactive
CCCCCCCCCCCCOC(=O)c1ccc(O)cc1 | inactive
CC1(C)S[C@@H]2[C@H](NC(=O)Cc3ccccc3)C(=O)N2[C@H]1C(=O)O (tested in a mixture with another compound) | inactive
NC(=O)Nc1ccc(Cl)c(Cl)c1 | inactive
CC=C(C(=CC)c1ccc(O)cc1)c1ccc(O)cc1 | inactive
Oc1ccc(OCc2ccccc2)cc1 | inactive
CC(=O)CC(C)=O | inactive
CC(C(=O)O)c1ccc2c(c1)[nH]c1ccc(Cl)cc12 (stereo not given) | inactive
O=C(O)C(S)C(S)C(=O)O (stereo not given) | inactive
Cc1cc(C(C)(C)C)cc(C)c1CC1=NCCN1 | inactive
CC(=O)OCC(=O)[C@@]1(O)CCC2C3CCC4=CC(=O)CC[C@]4(C)C3C(O)C[C@@]21C (stereo not given in full) | inactive
OCCc1ccccn1 | inactive
CCOc1ccc(N=C(C)Nc2ccc(OCC)cc2)cc1 | inactive
C1=CCC(c2ccccc2)CC1 (stereo not given) | inactive
CC(C)COC(=O)c1ccc(N)cc1 | inactive

SMILES | outcome
CC1CS(=O)(=O)CCN1N=Cc1ccc([N+](=O)[O-])o1 (stereo not given) | inactive
O=c1n(CCCN2CCN(c3cccc(Cl)c3)CC2)nc2ccccn12 | inactive
CCN(CC)CCOCCOC(=O)C1(c2ccccc2)CCCC1 | inactive
c1ccc(CN(CC2=NCCN2)c2ccccc2)cc1 | inactive
CCCCCCCC/C=C\CCCCCCCC(=O)NCc1ccc(O)c(OC)c1 | inactive
NC(N)=NC(=O)Cc1c(Cl)cccc1Cl | inactive
O=C(O)c1ccc(-n2nc(-c3ccccc3O)nc2-c2ccccc2O)cc1 | inactive
COc1ccc(C=CC(=O)OCCC(C)C)cc1 | inactive
O=C(O[C@H]1CN2CCC1CC2)N1CCc2ccccc2[C@@H]1c1ccccc1 | inactive
CC(O)[C@@H]1NC(=O)[C@H](CCCCN)NC(=O)[C@@H](Cc2c[nH]c3ccccc23)NC(=O)[C@H](Cc2ccccc2)NC(=O)[C@@H](NC(=O)[C@H](N)Cc2ccccc2)CSSC[C@@H](C(=O)N[C@H](CO)[C@@H](C)O)NC1=O (stereo not given in full) | inactive
CC(C)[C@@H](N)C(=O)O | inactive
CN(C)CC/C=C1\c2ccccc2Sc2ccc(Cl)cc21 | inactive
CC(C)C[P+](C)(CC(C)C)CC(C)C | inactive
CC(=O)Oc1cccc(C(=O)O)c1OC(C)=O | inactive
CCC(CC)(CC(=O)Nc1cccc(/C=C/c2nc(C3CCC3)cs2)c1)C(=O)O | inactive
Cc1c(N)nc(C(CC(N)=O)NCC(N)C(N)=O)nc1C(=O)NC(C(=O)NC(C)C(O)C(C)C(=O)NC(C(=O)NCCc1nc(-c2nc(C(=O)NCCCN[C@@H](C)c3ccccc3)cs2)cs1)C(C)O)C(O[C@@H]1O[C@@H](CO)[C@@H](O)[C@H](O)[C@@H]1O[C@H]1O[C@H](CO)[C@@H](O)[C@H](OC(N)=O)[C@@H]1O)c1cnc[nH]1 (stereo not given in full) | inactive
COC(=O)c1ccccc1Cl | inactive
CN1C(=O)CC(c2ccccc2)C1=O (stereo not given) | inactive
N/C(=N\N=Cc1ccc(Cl)cc1)NN=Cc1ccc(Cl)cc1 | inactive
NC(=O)COCCN1CCN(C(c2ccccc2)c2ccc(Cl)cc2)CC1 (stereo not given) | inactive
